Inconclusive results are not listed. The source made the active and inactive calls. The calls were made as follows, unless noted: active = hit-call score of the fitted dose curve at least 0.9, where 1 is the maximum; inconclusive = response in the unintended direction; inactive = score below 0.9.
Assays:
[1] = Tanguay_ZF_120hpf_EYE_legacy: (Legacy) Oregon State University Tanguay Lab 120 Hour Post-fertilization zebrafish Assay for Eye Malformation (AID 2283636);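 also: binary presence or absence of eye malformation scored by brightfield in 120 hpf larvae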
How it was run: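 Dechorionated Tropical 5D zebrafish embryos, one per well from 6 hpf, static exposure to 120 hpf at 28C, 0.64% DMSO. Eye malformation scored present/absent by brightfield; dead embryos not scored.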

[2] = Tanguay_ZF_120hpf_SNOU_legacy: (Legacy) Oregon State University Tanguay Lab 120 Hour Post-fertilization zebrafish Assay for Snout Malformation (AID 2283637)
How it was run: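 Dechorionated tropical 5D wild-type zebrafish embryos exposed statically from 6 to 120 hpf at 28C, one per well, in 0.64% DMSO. Snout malformation scored as present/absent by brightfield at 120 hpf; dead embryos not scored.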

[3] = Tanguay_ZF_120hpf_JAW_legacy: (Legacy) Oregon State University Tanguay Lab 120 Hour Post-fertilization zebrafish Assay for Jaw Malformation (AID 2283638);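 as to AC50: active means more embryos with jaw malformation than DMSO controls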
How it was run: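 Wild-type 5D embryos, chorion removed at 4 hpf, dosed singly from 6 hpf; 28C static, sealed, foil-covered, to 120 hpf. Endpoint: jaw defect yes/no (brightfield); mortality excludes scoring.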

[4] = Tanguay_ZF_120hpf_OTIC_legacy: (Legacy) Oregon State University Tanguay Lab 120 Hour Post-fertilization zebrafish Assay for Otic Vesicle Malformation (AID 2283639)
How it was run: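 Tropical 5D wild-type zebrafish embryos were exposed statically in sealed, foil-covered plates at 28C until 120 hpf, with 0.64% (vol/vol) DMSO final. Otic vesicle malformation was scored present/absent by brightfield microscopy, with DMSO as baseline.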

[5] = Tanguay_ZF_120hpf_PE_legacy: (Legacy) Oregon State University Tanguay Lab 120 Hour Post-fertilization zebrafish Assay for Pericardial Edema (AID 2283640);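 as to AC50: potency for increased incidence of pericardial edema versus DMSO baseline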
How it was run: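 Zebrafish larvae are exposed from early development to 120 hpf at 28C, with 0.64% DMSO final. Each surviving larva receives a yes/no pericardial edema call by brightfield imaging, analysed relative to the DMSO baseline.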

[6] = Tanguay_ZF_120hpf_BRAI_legacy: (Legacy) Oregon State University Tanguay Lab 120 Hour Post-fertilization zebrafish Assay for Brain Malformation (AID 2283641)
How it was run: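 Static exposure of staged wild-type embryos until 120 hpf, kept at 28C with light excluded and final DMSO of 0.64% (vol/vol). Presence or absence of brain malformation was noted under brightfield; mortality precluded scoring.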

[7] = Tanguay_ZF_120hpf_SOMI_legacy: (Legacy) Oregon State University Tanguay Lab 120 Hour Post-fertilization zebrafish Assay for Somite Malformation (AID 2283647)
How it was run: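 Somitogenesis defects are recorded as binary calls in whole larvae at 120 hpf after continuous static chemical exposure starting at 6 hpf in dechorionated 5D embryos. DMSO serves as negative control and baseline.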

[8] = Tanguay_ZF_120hpf_CFIN_legacy: (Legacy) Oregon State University Tanguay Lab 120 Hour Post-fertilization zebrafish Assay for Caudal Fin Malformation (AID 2283649)
How it was run: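 Single dechorionated 5D wild-type embryos are dosed at 6 hpf (final DMSO 0.64%) and held statically at 28C. Caudal fin malformation is recorded as present or absent at 120 hpf under brightfield, excluding dead embryos.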

[9] = Tanguay_ZF_120hpf_PIG_legacy: (Legacy) Oregon State University Tanguay Lab 120 Hour Post-fertilization zebrafish Assay for Pigmentation Malformation (AID 2283650)
How it was run: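 Dechorionated Tropical 5D wild-type embryos, one per well from 6 hpf, statically exposed at 28C in the dark until 120 hpf, 0.64% DMSO final. Pigmentation scored present/absent by brightfield microscopy; dead embryos not scored; fitted versus DMSO.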

[10] = Tanguay_ZF_120hpf_CIRC_legacy: (Legacy) Oregon State University Tanguay Lab 120 Hour Post-fertilization zebrafish Assay for Circulatory Malformation (AID 2283651)
How it was run: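 Tropical 5D wild-type embryos, dechorionated with pronase at 4 hpf, were placed singly in wells at 6 hpf and exposed statically at 28C to 120 hpf (0.64% DMSO final). Circulatory malformation was scored present/absent by brightfield microscopy.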

[11] = read-out: kallikrein-3 (KLK3), KLK3 (gene 354); assay: LTEA_HepaRG_KLK3: Life Technologies and Expression Analysis (LTEA) Assay for kallikrein-3 (KLK3) using HepaRG (AID 2283652; active = hit-call score of the fitted dose curve at least 0.9, where 1 is the maximum; inactive = score below 0.9); conditions: mRNA level, 48 h; actives raise or lower the signal
How it was run: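 Differentiated human HepaRG cells in serum-free induction medium exposed 48 h in duplicate, eight-point half-log series from 100 uM in 0.5% DMSO. KLK3 mRNA by qRT-PCR, normalised to ACTB, GAPDH, POLR2A; bidirectional fit versus DMSO.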

[12] = read-out: solute carrier (SLC22A6), SLC22A6 (gene 9356); assay: LTEA_HepaRG_SLC22A6: Life Technologies and Expression Analysis (LTEA) Assay for solute carrier (SLC22A6) using HepaRG (AID 2283653; active = hit-call score of the fitted dose curve at least 0.9, where 1 is the maximum; inactive = score below 0.9); conditions: mRNA level, 48 h; actives raise or lower the signal
How it was run: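 Gene-expression endpoint in HepaRG hepatic cells: duplicate 8-point concentration-response, highest 100 uM, 48 h treatment in serum-free medium with 0.5% DMSO. SLC22A6 expression measured by qRT-PCR, normalised to ACTB/GAPDH/POLR2A.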

[13] = Tanguay_ZF_120hpf_SWIM_legacy: (Legacy) Oregon State University Tanguay Lab 120 Hour Post-fertilization zebrafish Assay for Swim Bladder Malformation (AID 2283654);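 also: swim bladder malformation in each larva scored yes or no under brightfield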
How it was run: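 Dechorionated wild-type Tropical 5D zebrafish embryos, one per well from 6 hpf, were statically exposed at 28C until 120 hpf in 0.64% DMSO. Swim bladder malformation scored as present/absent by brightfield microscopy; not scored in dead larvae.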

[14] = Tanguay_ZF_120hpf_TRUN_legacy: (Legacy) Oregon State University Tanguay Lab 120 Hour Post-fertilization zebrafish Assay for Truncated Body (AID 2283655)
How it was run: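 Single dechorionated zebrafish embryos received test chemical from 6 hpf in 0.64% DMSO, kept at 28C. At 120 hpf, brightfield inspection noted any truncated body.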

[15] = Tanguay_ZF_120hpf_NC_legacy: (Legacy) Oregon State University Tanguay Lab 120 Hour Post-fertilization zebrafish Assay for Notochord and Tail Malformation (AID 2283656)
How it was run: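 Dechorionated 5D zebrafish, 1/well from 6 hpf; static exposure to 120 hpf, 28C, sealed, dark; final DMSO 0.64% v/v. NC scored binary (present/absent); dead embryos not scored. Fit vs DMSO baseline, gain direction.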

[16] = read-out: solute carrier (SLC10A1), SLC10A1 (gene 6554); assay: LTEA_HepaRG_SLC10A1: Life Technologies and Expression Analysis (LTEA) Assay for solute carrier (SLC10A1) using HepaRG (AID 2283657; active = hit-call score of the fitted dose curve at least 0.9, where 1 is the maximum; inactive = score below 0.9); conditions: mRNA level, 48 h; actives raise or lower the signal
How it was run: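 HepaRG cells (single lot) exposed 48 h in serum-free induction medium, 8-point half-log series from 100 uM top in 0.5% DMSO, duplicate. SLC10A1 mRNA by qRT-PCR normalised to ACTB, GAPDH, POLR2A; bidirectional fit versus DMSO.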

[17] = read-out: matrix metalloproteinase-1 (MMP1), MMP1 (gene 4312); assay: LTEA_HepaRG_MMP1: Life Technologies and Expression Analysis (LTEA) Assay for matrix metalloproteinase-1 (MMP1) using HepaRG (AID 2283658; active = hit-call score of the fitted dose curve at least 0.9, where 1 is the maximum; inactive = score below 0.9); conditions: mRNA level, 48 h; actives raise or lower the signal
How it was run: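 In this screen, human liver HepaRG cultures receive each chemical in duplicate for 48 h (top 100 uM, 0.5% DMSO). MMP1 expression is then quantified by TaqMan qRT-PCR with ACTB/GAPDH/POLR2A normalization.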

[18] = tested on: Thyroperoxidase (TPO), gene 54314; assay: CCTE_Simmons_AUR_rTPO: CCTE's Amplex UltraRed Assay for Thyroperoxidase (TPO) Inhibition, Simmons Lab (AID 2283662);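 as to AC50: potency for loss of signal meaning inhibition of peroxidase activity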
How it was run: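 Rat thyroid microsomes (5 ug protein) were incubated with test compound (8 concentrations, 5 nM–87.5 uM final, 0.5% DMSO), 25 uM Amplex UltraRed and 300 uM H2O2 in 200 mM phosphate buffer for 30 min at 37C in the dark; fluorescence read at 544/590 nm.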

[19] = CCTE_Simmons_CellTiterGLO_HEK293T: Viability Assessment in CCTE's Assays for Thyroperoxidase (TPO) Inhibition, Simmons Lab (AID 2283665);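 as to AC50: cells exposed to compound for 24 h before readout; actives reduce ATP signal below DMSO vehicle meaning cytotoxicity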
How it was run: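 HEK293T cells in DMEM with 1% FBS were dosed with 8 concentrations (5 nM–87.5 uM final, 0.5% DMSO) for 24 hr at 37C; ATP content was read by CellTiter-Glo luminescence, loss-of-signal versus DMSO, three biological replicates.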

[20] = Tanguay_ZF_120hpf_PFIN_legacy: (Legacy) Oregon State University Tanguay Lab 120 Hour Post-fertilization zebrafish Assay for Pectoral Fin Malformation (AID 2283648);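 also: each larva judged yes or no for fin defect by brightfield with dead larvae skipped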
How it was run: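 Dechorionated Tropical 5D wild-type zebrafish embryos, one per well, statically exposed from 6 to 120 hpf at 28C with 0.64% DMSO final. Pectoral fin malformation scored present/absent by brightfield at 120 hpf; not scored in dead embryos.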

Measured: AC50

C=CC(=C)CCC=C(C)C
not listed: [20]
inactive: all other assays above

C1N2CN3CN1CN(C2)C3
not listed: [9] | [11] | [12] | [14] | [16] | [17] | [18] | [19]
inactive: all other assays above

NC(=O)NO
active: [18] 43.8 µM
not listed: [7] | [11] | [12] | [14] | [16] | [17]
inactive: all other assays above

O=C(O)c1cc(N=Nc2ccc(S(=O)(=O)Nc3ccccn3)cc2)ccc1O
not listed: [6] | [10] | [11] | [12] | [16] | [17] | [18] | [19]
inactive: all other assays above

CCCCCCc1ccc(O)cc1O
active: [18] 0.00854 µM | [19] 21.3 µM
not listed: [7] | [8] | [11] | [12] | [14] | [16] | [17]
inactive: all other assays above

COC(=O)c1c(Cl)c(Cl)c(C(=O)OC)c(Cl)c1Cl
not listed: [9] | [11] | [12] | [16] | [17] | [18] | [19] | [20]
inactive: all other assays above

CC(=O)OC[C@H]1O[C@@](COC(C)=O)(O[C@H]2O[C@H](COC(C)=O)[C@@H](OC(C)=O)[C@H](OC(C)=O)[C@H]2OC(C)=O)[C@@H](OC(C)=O)[C@@H]1OC(C)=O
not listed: [11] | [12] | [13] | [16] | [17] | [18] | [19]
inactive: all other assays above

Cc1ccc(S(=O)(=O)O)cc1C
not listed: [5] | [9] | [11] | [12] | [16] | [17] | [18] | [19]
inactive: all other assays above

CC(C)=CCCC(C)=CC=O
active: [18] 43.8 µM
not listed: [11] | [12] | [16] | [17] | [20]
inactive: all other assays above

CCOC(=O)COc1ccc2c(c1)CC(NCC(O)c1cccc(Cl)c1)CC2 (stereo unspecified)
inactive: [1] | [2] | [3] | [4] | [5] | [6] | [7] | [20] | [8] | [9] | [13]

O=C(CCCCCCCCc1cccnc1)N1CCC(C=C(c2ccccc2)c2ccccc2)CC1
active: [18] 27.6 µM | [19] 5.13 µM
not listed: [11] | [12] | [14] | [15] | [16] | [17]
inactive: all other assays above

O=C1OC(=O)C2C3C=CC(C3)C12 (stereo unspecified)
not listed: [9] | [11] | [12] | [16] | [17] | [18] | [19]
inactive: all other assays above

CCN(C(=O)c1cc(C)cc(OC[C@H](C)Nc2ccncc2)c1)C(C)C
not listed: [11] | [12] | [13] | [16] | [17] | [18] | [19]
inactive: all other assays above

CCCCCCCCCCCCCCCO
not listed: [7] | [11] | [12] | [16] | [17] | [18] | [19]
inactive: all other assays above

Nc1nc2ncc(CNc3ccc(C(=O)N[C@@H](CCC(=O)O)C(=O)O)cc3)nc2c(=O)[nH]1
active: [18] 20.5 µM
not listed: [6] | [7] | [11] | [12] | [15] | [16] | [17] | [20]
inactive: all other assays above

Clc1nc(Cl)c(Cl)c(Cl)c1Cl
not listed: [5] | [11] | [12] | [14] | [16] | [17] | [18] | [19]
inactive: all other assays above

Nc1ccc(Nc2ccccc2)cc1
inactive: [4] | [15]
active: [1] 45.8 µM | [2] 34.9 µM | [3] 27.2 µM | [5] 40 µM | [6] 45.1 µM | [7] 40.1 µM | [20] 41.2 µM | [8] 47 µM | [9] 48.7 µM | [13] 45.6 µM | [18] 3.09 µM | [19] 38.4 µM

CC[C@H]1CC[C@H](NCc2cc3c(cc2OC)[C@H]2C[C@H]2C(=O)N3C)[C@H](c2ccccc2)N1
not listed: [6] | [10] | [11] | [12] | [16] | [17] | [18] | [19]
inactive: all other assays above
